# PubChem BioAssay (NCATS)
# Records with an inconclusive call do not appear. Unmarked numbers belong to inactive results. Active and inactive are the calls of the source. Calls come from the whole dose curve; as a rule, active = well fitted cell-killing curve with a large enough effect; inconclusive = small, poorly fitted or top-dose-only effect, or effect the other way; inactive = no such curve, though single readings can be large or run the other way.
# Legend:
# [1] = Quantitative High-Throughput drug screen in 47 multiple myeloma cell lines against the NCATS MIPE library collection: FR4_PLB cell viability assay (AID 1918924; note: nearly all actives have a fitted effect of over 35% in size)
# Outline: (§1)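 Approved and investigational drugs from MIPE 4.0 were added by pin tool to 500 cells per well. After 48 hours at 37C, ATP-based CellTiter-Glo luminescence indicated remaining viability.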
# [2] = Quantitative High-Throughput drug screen in 47 multiple myeloma cell lines against the NCATS MIPE library collection: Delta47_JCRB cell viability assay (AID 1918925; note: nearly all actives have a fitted effect of over 45% in size)
# Outline: (§2)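 Relative luminescence from CellTiter-Glo served as the viability signal, referenced to DMSO-treated (100%) and cell-free medium (0%) controls. Treatment lasted 48 hours at 37C with 500 cells per well.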
# [3] = Quantitative High-Throughput drug screen in 47 multiple myeloma cell lines against the NCATS MIPE library collection: EJM_DSMZ cell viability assay (AID 1918926; note: nearly all actives have a fitted effect of over 30% in size)
# Outline: as §2
# [4] = Quantitative High-Throughput drug screen in 47 multiple myeloma cell lines against the NCATS MIPE library collection: AMO1_DSMZ cell viability assay (AID 1918927; note: nearly all actives have a fitted effect of over 30% in size)
# Outline: as §2
# [5] = Quantitative High-Throughput drug screen in 47 multiple myeloma cell lines against the NCATS MIPE library collection: ARP1_JJKsccF8 cell viability assay (AID 1918928; note: nearly all actives have a fitted effect of over 40% in size)
# Outline: (§3)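 Cell viability inhibition in this qHTS is measured via ATP content (CellTiter-Glo) after 48 h drug exposure at 37 °C. Wells hold 500 cells; DMSO-treated wells define 100% and medium-only wells 0%.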
# [6] = Quantitative High-Throughput drug screen in 47 multiple myeloma cell lines against the NCATS MIPE library collection: ARD_JJKsccE7 cell viability assay (AID 1918929)
# Outline: as §2
# [7] = Quantitative High-Throughput drug screen in 47 multiple myeloma cell lines against the NCATS MIPE library collection: Karpas620_DSMZ cell viability assay (AID 1918959); note: nearly all actives have a fitted effect of over 30% in size
# Outline: as §1
# [8] = Quantitative High-Throughput drug screen in 47 multiple myeloma cell lines against the NCATS MIPE library collection: KMM1_JCRB cell viability assay (AID 1918960); note: nearly all actives have a fitted effect of over 30% in size
# Outline: as §3
# [9] = Quantitative High-Throughput drug screen in 47 multiple myeloma cell lines against the NCATS MIPE library collection: Karpas417_ECACC cell viability assay (AID 1918961); settings: Karpas417 myeloma viability, CellTiter-Glo ATP luminescence, 48 h; viability (% of DMSO): at 45.8 µM (top of the series)
# Outline: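 Inhibition of cell viability is measured here. Each line was plated at 500 cells per well, treated with MIPE 4.0 drugs, kept 48 hours at 37C, then assayed for ATP content by CellTiter-Glo luminescence.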
# Potency is the fitted concentration of half-maximal effect.
SMILES,Potency [1],Potency [2],Potency [3],Potency [4],Potency [5],Potency [6],Potency [7],Potency [8],Potency [9]
COCCOc1ccc2c(c1)ncn2-c1ccc2cccc(N3CCC(N)CC3)c2n1,10.5 µM (active),4.18 µM (active),5.9 µM (active),2.09 µM (active),0.418 µM (active),2.96 µM (active),10.5 µM (active),526 nM (active),590 nM (active)
O=C(NCCS(=O)(=O)c1ccc(C(F)(F)F)cn1)c1ccc(Cl)cc1,inactive,inactive,inactive,inactive,inactive,inactive,inactive,inactive,23.5 nM (active)
CNC(=O)c1c(F)cccc1Nc1nc(Nc2cc3c(cc2OC)CCN3C(=O)CN(C)C)nc2[nH]ccc12,10.5 µM (active),0.0526 µM (active),–,–,5.26 µM (active),–,–,–,inactive
CN(C)CCCN=c1c2ccccc2n(C)c2[nH]c(=O)n(C)c(=O)c12,–,16.6 µM (active),20.9 µM (active),2.96 µM (active),18.7 µM (active),5.26 µM (active),–,4690 nM (active),–
Cc1cc(Nc2cc(N3CCN(C)CC3)nc(C=Cc3ccccc3)n2)n[nH]1,–,3.82 µM (active),38.2 µM (active),8.55 µM (active),4.29 µM (active),13.6 µM (active),12.1 µM (active),–,–
COC(=O)[C@]12CCC(C)(C)C[C@@H]1[C@@H]1C(=O)C=C3[C@@]4(C)C=C(C#N)C(=O)C(C)(C)[C@@H]4CC[C@@]3(C)[C@]1(C)CC2,0.372 µM (active),0.235 µM (active),–,0.469 µM (active),0.469 µM (active),0.662 µM (active),0.526 µM (active),662 nM (active),526 nM (active)
CC(C)[C@H](C(=O)Nc1ccc(C(=O)NO)cc1)c1ccccc1,–,0.372 µM (active),1.87 µM (active),0.469 µM (active),0.132 µM (active),0.418 µM (active),1.05 µM (active),662 nM (active),469 nM (active)
CC(C)=CCCC(C)=CCCC(C)=CCSc1ccccc1C(=O)O,1.18 µM (active),2.35 µM (active),–,4.18 µM (active),1.18 µM (active),–,–,187 nM (active),235 nM (active)
CCCCN1CCC(CNC(=O)c2c3n(c4ccccc24)CCCO3)CC1,11.8 µM (active),6.62 µM (active),–,13.2 µM (active),20.9 µM (active),16.6 µM (active),–,–,–
COc1cc(C(=O)NS(=O)(=O)c2ccccc2C)ccc1Cc1cn(C)c2ccc(NC(=O)OC3CCCC3)cc12,23.5 µM (active),14.8 µM (active),16.6 µM (active),–,18.7 µM (active),–,inactive,–,inactive
CC1(C)O[C@@H]2C[C@@H]3[C@H]4C[C@@H](F)C5=CC(=O)C=C[C@]5(C)[C@@]4(F)[C@@H](O)C[C@]3(C)[C@]2(C(=O)CO)O1,inactive,inactive,inactive,–,0.0074 µM (active),–,–,–,inactive
CN1CCN(c2ccc3nc(-c4c(N)c5c(F)cccc5[nH]c4=O)[nH]c3c2)CC1,–,2.35 µM (active),18.7 µM (active),11.8 µM (active),20.9 µM (active),14.8 µM (active),8.33 µM (active),16600 nM (active),8330 nM (active)
CC1=C(CO)C(=O)O[C@@H]([C@@H](C)[C@H]2CC[C@H]3[C@@H]4C[C@H]5O[C@]56[C@@H](O)C=CC(=O)[C@]6(C)[C@@H]4CC[C@]23C)C1,0.372 µM (active),0.148 µM (active),–,–,0.166 µM (active),inactive,inactive,inactive,–
Cc1ccc(S(=O)(=O)Nc2cc(Cl)ccc2C(=O)Nc2nc(-c3ccccc3)cs2)cc1,20.9 µM (active),4.69 µM (active),–,9.35 µM (active),20.9 µM (active),7.43 µM (active),–,4180 nM (active),–
O=C(C=Cc1c(C(=O)O)[nH]c2cc(Cl)cc(Cl)c12)Nc1ccccc1,–,inactive,inactive,inactive,inactive,inactive,inactive,inactive,inactive
C=C1C(=CC=C2CCC[C@]3(C)[C@@H]([C@H](C)C=C[C@H](C)C(C)C)CC[C@@H]23)C[C@@H](O)C[C@@H]1O,–,8.33 µM (active),0.59 µM (active),0.235 µM (active),1.66 µM (active),0.332 µM (active),1.48 µM (active),469 nM (active),118 nM (active)
O=C(O)c1ccc2cc(-c3ccc(O)c(C45CC6CC(CC(C6)C4)C5)c3)ccc2c1,23.5 µM (active),5.9 µM (active),–,1.32 µM (active),5.9 µM (active),5.26 µM (active),5.26 µM (active),–,–
Cc1[nH]c2ccccc2c1CCNCc1ccc(C=CC(=O)NO)cc1,0.0469 µM (active),0.0526 µM (active),0.148 µM (active),–,0.0418 µM (active),–,–,52.6 nM (active),–
CC(O)C1C(=O)N2C(C(=O)O)=C(SC3CNC(C(=O)N(C)C)C3)C(C)C12 (stereo not given),inactive,inactive,inactive,–,–,inactive,inactive,inactive,–
